In PubChem BioAssay AID1159580 (chemical genetic matrix, 2015):
The whole screen tested about 5,500 compounds, of which about 2,000 (36%) were called active. About 18% were inconclusive and are not listed. Cut-off read from the data, not from the text of the source: active = normalized growth mostly below about 0.91 (no sharp cut-off); inconclusive = no clear call, values can overlap the other calls; inactive = mostly above about 0.92. Some of the results follow.

Test: chemical genetic growth profiling, strain panel (AID 1159580);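 note: tested at 20 µM; growth read once vehicle control cultures reached saturation at 30 °C; 1 = growth at the plate median or of vehicle wells; lower values mean less growth of the strain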
Settings: S. cerevisiae deletion strains, growth OD

Measured: normalized growth

CC1(C)CC[C@@]2(C(=O)O)C(C1)C1=CCC3[C@@]4(C)CC[C@H](O)C(C)(C)C4CC[C@@]3(C)[C@]1(C)C[C@@H]2O (stereo not given in full)
active: locus YDL101C, strain DUN1, hits give low values 0.827 | locus YDR137W, strain rgp1, hits give low values 0.828 | locus YGL086W, strain mad1, hits give low values 1.22 [resistant] | locus YIR030C, strain dcg1, hits give low values 1.1 [resistant]
inactive: locus YAL013W, strain DEP1, hits give low values 1.02 | locus YAL021C, strain ccr4, hits give low values 1.01 | locus YAL026C, strain drs2, hits give low values 1.01 | locus YAL030W, strain snc1, hits give low values 1.01 | locus YBL061C, strain skt5, hits give low values 1.03 | locus YBR009C, strain hhf1, hits give low values 1.01 | locus YBR021W, strain FUR4, hits give low values 0.996 | locus YBR023C, strain chs3, hits give low values 1.02 | locus YBR171W, strain sec66, hits give low values 1.02 | locus YBR229C, strain ROT2, hits give low values 1.03 | locus YBR231C, strain swc5, hits give low values 1.03 | locus YBR279W, strain paf1, hits give low values 1.02 | locus YCL011C, strain gbp2, hits give low values 1.02 | locus YCL016C, strain dcc1, hits give low values 1.02 | locus YCL029C, strain bik1, hits give low values 0.992 | locus YCL061C, strain MRC1, hits give low values 1.01 | locus YCL069W, strain vba3, hits give low values 1.01 | locus YCR088W, strain abp1, hits give low values 1.01 | locus YDL005C, strain med2, hits give low values 1.01 | locus YDL035C, strain GPR1, hits give low values 1 | locus YDL040C, strain nat1, hits give low values 1.02 | locus YDL074C, strain BRE1, hits give low values 1 | locus YDL185W, strain tfp1, hits give low values 1.02 | locus YDL192W, strain arf1, hits give low values 1.05 | locus YDR001C, strain nth1, hits give low values 1.01 | locus YDR069C, strain doa4, hits give low values 1.05 | locus YDR101C, strain arx1, hits give low values 1.02 | locus YDR150W, strain NUM1, hits give low values 1.03 | locus YDR159W, strain sac3, hits give low values 0.953 | locus YDR162C, strain NBP2, hits give low values 1.01 | locus YDR195W, strain ref2 0.952 | locus YDR297W, strain sur2, hits give low values 1.01 | locus YDR318W, strain mcm21, hits give low values 1.03 | locus YDR334W, strain swr1, hits give low values 1.01 | locus YDR335W, strain msn5, hits give low values 1.02 | locus YDR388W, hits give low values 1.03 | locus YDR392W, strain spt3, hits give low values 1.01 | locus YDR502C, strain sam2, hits give low values 1.05 | locus YEL003W, strain gim4, hits give low values 1.03 | locus YEL037C, strain rad23, hits give low values 1.02 | locus YEL061C, strain CIN8 (second series), hits give low values 1.02 | locus YEL061C, strain CIN8, hits give low values 1.02 | locus YER015W, strain faa2, hits give low values 1.03 | locus YER016W, strain bim1, hits give low values 1 | locus YER110C, hits give low values 1.03 | locus YER111C, strain swi4, hits give low values 1.01 | locus YER155C, strain BEM2 (second series), hits give low values 1 | locus YER155C, strain BEM2, hits give low values 1.03 | locus YER167W, strain BCK2, hits give low values 1.04 | locus YFR010W, strain ubp6, hits give low values 1.04 | locus YGL078C, strain dbp3, hits give low values 1.03 | locus YGL167C, strain pmr1, hits give low values 1.01 | locus YGL173C, strain kem1, hits give low values 1.01 | locus YGL227W, strain vid30, hits give low values 1.01 | locus YGL240W, strain doc1, hits give low values 1 | locus YGL248W, strain PDE1, hits give low values 1.02 | locus YGL253W, strain hxk2, hits give low values 1.02 | locus YGR078C, strain PAC10, hits give low values 1.05 | locus YGR135W, strain pre9, hits give low values 1.05 | locus YGR252W, strain gcn5, hits give low values 1.07 | locus YHR013C, strain ard1, hits give low values 1.1 | locus YHR027C, strain rpn1, hits give low values 1.02 | locus YHR030C, strain SLT2, hits give low values 1.04 | locus YHR079C, strain IRE1 (second series), hits give low values 1.01 | locus YHR094C, strain hxt1, hits give low values 1.02 | locus YHR129C, strain ARP1, hits give low values 1.04 | locus YHR142W, strain chs7, hits give low values 1.03 | locus YHR200W, strain rpn10, hits give low values 1.04 | locus YIL066C, strain RNR3, hits give low values 1.05 | locus YIL073C, strain SPO22, hits give low values 1.15 | locus YIL125W, strain kgd1, hits give low values 1.02 | locus YJL092W, strain hpr5, hits give low values 1.01 | locus YJL095W, strain BCK1 (second series), hits give low values 1.01 | locus YJL095W, strain BCK1, hits give low values 0.973 | locus YJL115W, strain asf1, hits give low values 1.02 | locus YJL129C, strain trk1, hits give low values 1.02 | locus YJL134W, strain LCB3, hits give low values 1.02 | locus YJL154C, strain vps35, hits give low values 1 | locus YJL164C, strain tpk1, hits give low values 1.03 | locus YJL166W, strain qcr8, hits give low values 1.01 | locus YJL168C, strain set2, hits give low values 1.04
